Source: PubChem
Only some compounds are listed: those with a hit (about 2.1% of all), similar ones and a draw of the others.
F508del corr = F508del CFTR correction, initial screen, CFBE line, single point | CFBE cells, YFP halide quenching; stimulated with forskolin plus potentiator P3; % fluorescence drop versus neutral controls | activity (quench increase), % at 7.58 µM | 0.36% of 350,000 active;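 active means mean added fluorescence quench of at least 8% versus neutral control, with both replicates also reaching 8%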;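 further: cells transiently co-express mutant CFTR-F508del with the halide-sensitive YFP; corrector assay measuring rescue of mutant channel to the surface after 24 h compound exposure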
ERAP1 HTS inh = human ERAP1 aminopeptidase inhibitors, primary screen, biochemical, single point, plate reader. Endoplasmic reticulum aminopeptidase 1 (Homo sapiens), Q9NZ08. recombinant ERAP1, Leu-AMC fluorescence, 60 min. inhibition, % at 10.7 µM. 0.15% of 340,000 active;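 active means mean replicate inhibition of at least 30%, or all replicates individually reaching that 30% level; inactive means mean below 30% and not every replicate reaching it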;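 further: 0% = neutral control wells and 100% = L-leucinethiol positive control wells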
rRNA inh HTS = reduced GFP signal of wild-type E. coli, primary screen, bacterial rRNA inhibitor project, GFP/RFP fluorescence, OD600, single point; E. coli WT GFP vs humanized-ribosome RFP mutants, 24 h; stronger effect = lower value; DMSO median 0, no signal -100; GFP signal change (wild-type ribosome), % (concentration not given with the values); 1.6% of 350,000 active;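 active means significant combined selectivity score with lowered wild-type GFP, culture density cut under 30%, mutant RFP and density less affected; inactive means any of these conditions unmet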
PvdQ acylase = P. aeruginosa PvdQ acylase inhibitors, primary screen, biochemical, fluorescence, plate reader and imaging, single point; 0.063% of 340,000 active; AID 488965, 2010; PvdQ acylase [Pseudomonas aeruginosa LESB58]; purified PvdQ acylase; inhibition, % at 10 µM; in the data active means inhibition above about 30%, passing the limit was not always enough;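 further: 0% = vehicle neutral wells and 100% = reference inhibitor wells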
ARNT-TACC3 inh = disruptors of ARNT/TACC3 protein interaction, primary screen, biochemical, AlphaScreen, single concentration; AlphaScreen His-ARNT PAS-B/GST-TACC3 binding, luminescence; TACC3 fragment carries E629A point mutation; inhibition, % at 9.99 µM; 0.66% of 390,000 active; AID 623870, 2012;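 active means mean inhibition of replicates at least 50% and at least half of replicates each reaching 50%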;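 further: 0% = complete ARNT plus TACC3 wells and 100% = ARNT alone without TACC3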
Active calls of the source: *.

For COC(=O)C[C@@H]1CC[C@@H]2[C@H](COc3ccc(NC(=O)Nc4cc(C)cc(C)c4)cc3C(=O)N2C)O1 the results were ERAP1 HTS inh 2, rRNA inh HTS -4 and ARNT-TACC3 inh 2.
Screening COC(=O)C1=CN(c2ccc(N3CCOCC3)cc2)C(N)=C(C#N)C1c1ccccc1 (stereo not given) returned F508del corr 0, ERAP1 HTS inh -7 and rRNA inh HTS -3.
Screening NNC(=O)c1oc2nc(-c3ccco3)cc(-c3ccco3)c2c1N returned ERAP1 HTS inh -3 and rRNA inh HTS -14*.
`O=C(CC1C(=O)NCCN1C(=O)Nc1ccccc1)Nc1cc(Cl)ccc1Cl` (stereo not given) gave F508del corr 3, ERAP1 HTS inh 1, rRNA inh HTS -25*, PvdQ acylase 3 and ARNT-TACC3 inh 2.
Screening C=C(C)CSc1cc(C)nc2c(-c3ccccc3)c(C)nn12 returned F508del corr -7, ERAP1 HTS inh -1, rRNA inh HTS -49*, PvdQ acylase -19 and ARNT-TACC3 inh 4.
For O=C(CCCOc1ccc(Cl)cc1Cl)Nc1ccc(O)cc1C(=O)O the results were F508del corr -2, ERAP1 HTS inh -2, rRNA inh HTS 3, PvdQ acylase 15 and ARNT-TACC3 inh 29.
O=C(Nc1nnc(-c2ccccc2)o1)C1CCCN1S(=O)(=O)c1cccs1 (stereo not given) was read as F508del corr -2, ERAP1 HTS inh 0, rRNA inh HTS -5, PvdQ acylase -7 and ARNT-TACC3 inh 45*.
For CN(CC(=O)Nc1cccc(S(=O)(=O)N2CCCC2)c1)CC(=O)Nc1ccc(Cl)c(C(F)(F)F)c1 the results were F508del corr 4, ERAP1 HTS inh 3, rRNA inh HTS -28, PvdQ acylase 1 and ARNT-TACC3 inh -3.
For COc1ccccc1Nc1nc(C)c(C(=O)Nc2ccccc2)s1 the results were F508del corr 5, ERAP1 HTS inh 1, rRNA inh HTS -32*, PvdQ acylase -3 and ARNT-TACC3 inh 0.
`CC(=O)OC[C@H]1O[C@@H](Sc2cccc3cccnc23)[C@H](OC(C)=O)[C@@H](OC(C)=O)[C@H]1OC(C)=O` gave F508del corr 0, ERAP1 HTS inh -1, rRNA inh HTS 6, PvdQ acylase -19 and ARNT-TACC3 inh 64*.
For COc1ccc(CCN(C)C(=O)c2cc(-c3ccccc3)nc3ccccc23)cc1OC the results were F508del corr 3, ERAP1 HTS inh 1, rRNA inh HTS -9, PvdQ acylase -6 and ARNT-TACC3 inh -1.
For O=C1C(Cc2ccccc2)Nc2ncnc(N3CCc4ccccc4C3)c2N1Cc1ccc(Cl)cc1 (stereo not given) the results were PvdQ acylase -7 and ARNT-TACC3 inh -8.
Screening COc1ccc(-c2cc(C(=O)N3CCN(c4ncccn4)CC3)c3ccccc3n2)c(OC)c1 returned PvdQ acylase -9 and ARNT-TACC3 inh -8.
Screening CCCC#Cc1ccc([C@H]2[C@@H](CO)N3C(=O)CN(C(=O)c4cccc(F)c4)C[C@@H]23)cc1 returned rRNA inh HTS 10.
`C[C@H](NC(=O)C[C@@H]1CC[C@@H]2[C@H](COC[C@@H](O)CN2C(=O)Nc2cccc(Cl)c2)O1)c1ccccc1` gave F508del corr 2, rRNA inh HTS -57 and ARNT-TACC3 inh 0.
For CC(C)c1c(C(=O)N/N=C/c2cccnc2)nnn1-c1nonc1N the results were F508del corr -2, ERAP1 HTS inh 0, rRNA inh HTS -20*, PvdQ acylase 10 and ARNT-TACC3 inh -2.
`COc1cccc(NC(=O)NCCc2ccc(Cl)cc2)c1` gave F508del corr 0, ERAP1 HTS inh 11, rRNA inh HTS -24*, PvdQ acylase -7 and ARNT-TACC3 inh 2.
For COc1cccc(-c2cn(CC[C@@H]3CC[C@H](NC(C)=O)[C@@H](CO)O3)nn2)c1 the results were F508del corr -2, ERAP1 HTS inh -1, rRNA inh HTS 3 and ARNT-TACC3 inh -16.
`O=C(Nc1nc(NC(=O)c2ccco2)n(-c2ccccc2)n1)c1ccccc1` gave PvdQ acylase 3 and ARNT-TACC3 inh 56*.
Screening CC(C)C#Cc1cnc2c(c1)C(=O)N([C@H](C)CO)C[C@H](C)[C@@H](CN(C)Cc1cccc(F)c1)O2 returned F508del corr -3, ERAP1 HTS inh 5, rRNA inh HTS -4 and ARNT-TACC3 inh 0.
`Cc1cc(O)c(-c2cc(C(=O)NCCc3ccc(S(N)(=O)=O)cc3)[nH]n2)cc1C` gave F508del corr 5, ERAP1 HTS inh 1, rRNA inh HTS -35*, PvdQ acylase -2 and ARNT-TACC3 inh 6.
Screening C=CCn1c(-c2cc3c(s2)CCC(CC)C3)n[nH]c1=S (stereo not given) returned F508del corr -2, ERAP1 HTS inh 0, rRNA inh HTS -38*, PvdQ acylase -6 and ARNT-TACC3 inh -7.
`COc1ccc(CNCC(=O)Nc2ccccc2-n2cccc2)cc1` gave F508del corr 10*, ERAP1 HTS inh 0, rRNA inh HTS -18, PvdQ acylase -6 and ARNT-TACC3 inh 2.
`CCC(=O)NC(c1ccco1)c1cc(Br)c2cccnc2c1O` (stereo not given) gave F508del corr -1 and rRNA inh HTS -39.
Screening O=C(CSc1ccc2nnc(-c3ccccn3)n2n1)Nc1nccs1 returned F508del corr -3, ERAP1 HTS inh 0, rRNA inh HTS 5, PvdQ acylase 3 and ARNT-TACC3 inh 60*.
Screening C[C@H](CO)N1C[C@H](C)[C@H](CN(C)Cc2ccc(Cl)c(Cl)c2)Oc2ccc(NC(=O)C3CCCCC3)cc2CC1=O returned F508del corr 10*, ERAP1 HTS inh 0 and rRNA inh HTS 0.
For O=C(CCc1nc2ccccc2s1)Nc1ccccc1 the results were PvdQ acylase 10 and ARNT-TACC3 inh -7.
Screening CCCCCCCC(=O)OCC(COC(=O)CCCCCCC)OC(=O)CCCCCCC returned F508del corr -3, ERAP1 HTS inh -7, rRNA inh HTS 0 and PvdQ acylase -15.
`CNC(=O)C1CC(=O)N(CCc2ccccc2)C(=Nc2ccc(OC)cc2)S1` (stereo not given) gave F508del corr -2, ERAP1 HTS inh 1, rRNA inh HTS -18, PvdQ acylase 3 and ARNT-TACC3 inh -7.
For CC1(C)Cc2c(ccc3ccccc23)C2=C(C(=O)N3CCCC3)C(=O)C(=O)N21 the results were F508del corr 6, ERAP1 HTS inh -1, rRNA inh HTS -26*, PvdQ acylase -2 and ARNT-TACC3 inh -6.
Screening O=S(=O)(Cc1ccccc1)NCC[C@@H]1CC[C@@H](NS(=O)(=O)c2ccccc2)[C@H](CO)O1 returned F508del corr 3, ERAP1 HTS inh -2, rRNA inh HTS -2 and ARNT-TACC3 inh -5.
For C/C=C/c1ccc2c(c1)O[C@@H](CN(C)C(=O)c1cnccn1)[C@@H](C)CN([C@H](C)CO)S2(=O)=O the results were F508del corr -1 and rRNA inh HTS 0.
